Screens deposited in PubChem BioAssay by several laboratories.
ZTA counter: blocks Epstein-Barr virus ZTA, an EBNA-1 counter-screen. actives 0.15% (n = 320,000). AID 2234. inhibition, % at 11 µM. ZTA-DNA binding, fluorescence polarization; in the data active = inhibition above about 33%
EBNA-1 inh: blocks EBNA-1 binding to DNA; actives 0.34% (n = 300,000); inhibition, % at 14.8 µM; AID 1950; EBNA-1 DNA binding, fluorescence polarization; in the data active = inhibition above about 28%
LANA DNA inh: KSHV C-LANA DNA binding inhibition; actives 0.078% (n = 340,000); inhibition, % at 9 µM; MBP-C-LANA/FAM-LBS DNA binding, fluorescence polarization;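 active = highest replicate inhibition at or above 60% at 9 µM, even if other replicates fall short; inactive = all replicates below 60% inhibition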
E coli Lon inh: E. coli protease La inhibition; P0A9M0; inhibition, % at 7.94 µM; purified E. coli Lon protease, fluorescence polarization; actives 0.42% (n = 360,000); in the data active = inhibition above about 13%, passing the limit was not always enough
Target sequence (P0A9M0 whole entry, looked up): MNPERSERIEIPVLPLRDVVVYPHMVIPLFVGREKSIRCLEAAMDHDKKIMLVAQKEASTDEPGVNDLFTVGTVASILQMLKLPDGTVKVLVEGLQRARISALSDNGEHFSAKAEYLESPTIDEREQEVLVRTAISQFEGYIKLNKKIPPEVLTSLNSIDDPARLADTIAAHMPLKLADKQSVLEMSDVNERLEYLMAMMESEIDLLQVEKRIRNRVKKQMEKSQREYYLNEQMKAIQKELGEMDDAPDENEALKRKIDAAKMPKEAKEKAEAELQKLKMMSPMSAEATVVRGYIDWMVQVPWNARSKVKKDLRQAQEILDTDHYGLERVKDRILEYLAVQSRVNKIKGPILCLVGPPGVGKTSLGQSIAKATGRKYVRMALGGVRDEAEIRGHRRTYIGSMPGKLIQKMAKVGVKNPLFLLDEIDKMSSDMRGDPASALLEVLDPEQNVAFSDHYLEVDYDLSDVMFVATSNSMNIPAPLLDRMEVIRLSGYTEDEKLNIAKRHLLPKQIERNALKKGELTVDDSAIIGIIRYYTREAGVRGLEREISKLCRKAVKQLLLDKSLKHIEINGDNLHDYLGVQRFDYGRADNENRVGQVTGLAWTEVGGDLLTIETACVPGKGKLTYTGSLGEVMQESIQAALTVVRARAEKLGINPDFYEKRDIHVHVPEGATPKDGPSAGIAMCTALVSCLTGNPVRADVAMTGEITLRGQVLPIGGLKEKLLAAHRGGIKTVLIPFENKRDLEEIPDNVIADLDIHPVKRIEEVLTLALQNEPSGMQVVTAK
Keap1 Nrf2 FP: disrupts human Keap1 binding to Nrf2 peptide; Q14145; Keap1 Kelch-Nrf2 peptide fluorescence polarization, 1536-well; inhibition, % at 9.4 µM; actives 0.15% (n = 340,000); AID 504523; in the data active = inhibition above about 12%;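 note: human Keap1 Kelch domain with fluorescein labeled Nrf2 9mer peptide probe; higher means more block of Keap1 binding to Nrf2 peptide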
EBNA-1 inh conf: EBNA-1 (EBV) inhibition, confirmation | shares compounds with EBNA-1 inh | Recombinant EBNA-1 DBD, Cy5-DNA fluorescence polarization | inhibition, % at 14.8 µM | actives 35% (n = 830) | AID 2292;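 active = mean inhibition across replicates above a set limit taken from the earlier primary screen, cut at about 28% in these data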
ZTA counter trip: counter-screen for EBNA-1 inhibitors: Epstein-Barr virus ZTA inhibitors, triplicate | shares compounds with EBNA-1 inh | Zta-ZRE DNA binding, Cy5 fluorescence polarization | inhibition, % at 11.1 µM | 830 tested, under 10 active | AID 2328;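 active = mean inhibition over triplicates above a set limit taken from the primary EBNA-1 screen, cut at about 37% in these data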;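 note: purified full length Zta protein with Cy5 labeled ZRE DNA probe; inhibitors lower polarization by freeing the labeled DNA probe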
Of the large screens only hits and unclear results are named; the others gave an inactive call (follow-up assays come after a bar, where shown). The list is not random: actives were taken first. Their share in the collection is about 0.85%.

Nc1c(C(=O)NCc2ccc3c(c2)OCO3)nnn1Cc1cccc(F)c1	EBNA-1 inh 76 | EBNA-1 inh conf 29 | ZTA counter trip inactive
CC(=O)N1CCC(C(=O)Nc2ccc(S(=O)(=O)N3CCCC(C)C3)cc2)CC1 (centres undefined)	none (no result: ZTA counter, EBNA-1 inh)
O=C1c2cccc3c(N4CCCCC4)ccc(c23)C(=O)N1c1ccccn1	none
COC(=O)Cc1c(C)c2ccc(OCC(=O)N3CCCC(C)C3)c(C)c2oc1=O (centres undefined)	EBNA-1 inh 48 | EBNA-1 inh conf inactive | ZTA counter trip inactive
O=C(COc1ccc2c(c1)OCO2)Nc1ccc2c(c1)oc1ccccc12	EBNA-1 inh 71 | EBNA-1 inh conf inactive | ZTA counter trip inactive
CCn1c(CNC(=O)C23CC4CC(CC(C4)C2)C3)nnc1SCC(=O)Nc1nnc(C)s1	EBNA-1 inh 42 | EBNA-1 inh conf inactive | ZTA counter trip inactive
COC(=O)Cc1c(C)c2ccc(OCC(C)=O)c(C)c2oc1=O	none
Cc1cc2c(cc1S(=O)(=O)N1CCCCC1)OCC(=O)N2	none
COc1ccc(C)cc1NC(=O)CNC(=O)[C@@H]1Cc2ccccc2CN1	none
CCOC(=O)c1oc2ccccc2c1NC(=O)c1ccc(S(=O)(=O)N2CCCC2)cc1	EBNA-1 inh 37 | EBNA-1 inh conf 47 | ZTA counter trip inactive
CC(=O)Nc1cccc(NC(=O)CSc2nc3c(c(=O)n(C)c(=O)n3C)n2C)c1	none
O=C(Nc1cccc(Cl)c1Cl)C1CC(=O)N(c2ccc(Br)cc2)C1 (centres undefined)	EBNA-1 inh 60 | EBNA-1 inh conf inactive | ZTA counter trip inactive
CN(C(=O)C1Cc2c(-c3ccc(Cl)cc3)ccnc2O1)c1ccccc1 (centres undefined)	none (no result: ZTA counter, EBNA-1 inh, LANA DNA inh, Keap1 Nrf2 FP)
COc1ccc(N2CCN(S(=O)(=O)c3cc4c(cc3C)NC(=O)CO4)CC2)cc1	EBNA-1 inh 33 | EBNA-1 inh conf inactive | ZTA counter trip inactive
O=C(NCc1nnnn1-c1ccc(Cl)cc1)C(=O)c1c[nH]c2ccccc12	none (no result: ZTA counter, EBNA-1 inh, LANA DNA inh, Keap1 Nrf2 FP)
Cc1cccc(N2CCN(S(=O)(=O)c3cc4c(cc3Cl)NC(=O)CO4)CC2)c1C	none
CCCN(CC(=O)Nc1ccc(C(N)=O)cc1)CC(=O)Nc1ccc(Cl)cc1Cl	EBNA-1 inh 29 | EBNA-1 inh conf inactive | ZTA counter trip inactive
CS(=O)(=O)N(CC(=O)N/N=C/c1ccc(OCC(=O)N2CCOCC2)cc1)c1ccccc1Cl	EBNA-1 inh 36 | EBNA-1 inh conf inactive | ZTA counter trip inactive
COc1cc(NC(=O)c2ccccc2)c(OC)cc1NC(=O)Cc1ccc(Br)cc1	EBNA-1 inh 36 | EBNA-1 inh conf 50 | ZTA counter trip inactive
C=CCNC(=S)Nc1c(C(=O)OC)[nH]c2cc(OC)ccc12	EBNA-1 inh 29 | EBNA-1 inh conf inactive | ZTA counter trip inactive
COc1cc(NC(=O)COC(=O)/C=C/c2ccccc2Cl)cc(OC)c1	EBNA-1 inh 69 | EBNA-1 inh conf 30 | ZTA counter trip inactive
CCOc1ccc2oc(C(=O)NNC(=O)c3ccccc3O)c(C)c2c1	EBNA-1 inh 73 | EBNA-1 inh conf inactive | ZTA counter trip inactive
O=C1C=CC(n2cc(F)c(=O)[nH]c2=O)O1 (centres undefined)	none (no result: ZTA counter, EBNA-1 inh, LANA DNA inh, Keap1 Nrf2 FP)
Cc1cccc(NC(=O)NNC(=O)c2ccc3ccccc3c2)c1	none (no result: ZTA counter, EBNA-1 inh)
C=CCn1c(SCC(=O)c2c(N)n(C)c(=O)n(C)c2=O)nnc1-c1ccoc1C	none (no result: ZTA counter, EBNA-1 inh)
COc1ccc2nc3sc(C(=O)NCc4cccs4)c(N)c3cc2c1	EBNA-1 inh 31 (no result: LANA DNA inh, E coli Lon inh, Keap1 Nrf2 FP) | EBNA-1 inh conf inactive | ZTA counter trip inactive
CCc1ccccc1N(C(=O)c1snc(C(N)=O)c1N)C(C(=O)NCC1CCCO1)c1ccc(N(C)C)cc1 (centres undefined)	none (no result: ZTA counter, EBNA-1 inh)
O=C1c2c(O)cccc2Cc2cccc(O)c21	EBNA-1 inh 31 | EBNA-1 inh conf inactive | ZTA counter trip inactive
NC(=O)c1nn(-c2ccccc2)nc1NC(=O)Cn1nnc(-c2ccccc2)n1	EBNA-1 inh 46 | EBNA-1 inh conf inactive | ZTA counter trip inactive
OC1CCCN(Cc2ccc3ccc4cccc5ccc2c3c45)C1 (centres undefined)	none
c1ccc(-c2csc(-c3ccc(-c4csnn4)cc3)n2)cc1	EBNA-1 inh 57 | EBNA-1 inh conf 46 | ZTA counter trip inactive
COc1ccc(OC)c(NC(=O)COC(=O)/C=C/c2ccc(Cl)cc2)c1	EBNA-1 inh 42 | EBNA-1 inh conf inactive | ZTA counter trip inactive
CCOc1ccc(NC(=O)CN(C)C(=O)/C=C/c2ccc(S(=O)(=O)N3CCCCCC3)cc2)cc1OCC	EBNA-1 inh 33 | EBNA-1 inh conf inactive | ZTA counter trip inactive
Cc1ccccc1N(C(=O)c1snc(C(N)=O)c1N)C(C(=O)NCC1CCCO1)c1ccc(N(C)C)cc1 (centres undefined)	EBNA-1 inh 28 | EBNA-1 inh conf 123 | ZTA counter trip inactive
CCCNC(=O)c1ccc(N2CCC3(CC2)CC(c2ccccc2)=NO3)c([N+](=O)[O-])c1	none
COc1cc(C(=O)c2cc3c(cc2C)OCO3)cc(OC)c1OC	none (no result: ZTA counter, EBNA-1 inh, LANA DNA inh, Keap1 Nrf2 FP)
COc1ccc(S(=O)(=O)N2CCOCC2)cc1NC(=O)c1cccc(Cl)c1	EBNA-1 inh 41 | EBNA-1 inh conf inactive | ZTA counter trip inactive
Nc1c(C(=O)Nc2ccc3c(c2)OCCO3)nnn1Cc1ccc(Cl)cc1	none
COc1ccc(S(=O)(=O)N2CCOCC2)cc1NC(=O)c1ccc(Cl)cc1	EBNA-1 inh 44 | EBNA-1 inh conf 32 | ZTA counter trip inactive
Cc1ccc(NC(=O)C2CC(=O)N/C(=N/N=C/c3ccco3)S2)cc1C (centres undefined)	EBNA-1 inh 30 | EBNA-1 inh conf inactive | ZTA counter trip inactive
COc1ccc(OC)c(NCCN2C(=O)c3ccccc3C2=O)c1	none (no result: ZTA counter, EBNA-1 inh, LANA DNA inh, Keap1 Nrf2 FP)
COc1ccc(CCNC(=O)COC(=O)CNS(=O)(=O)c2ccc(SC)c([N+](=O)[O-])c2)cc1	none (no result: EBNA-1 inh)
O=C(Cc1sc(Nc2ccccc2)nc1-c1ccccc1)NCc1ccccc1	none
Cc1cc(C)cc(OCC(=O)OCC(=O)N(CC(C)C)c2c(N)n(Cc3ccccc3)c(=O)[nH]c2=O)c1	none
O=C(Nc1ccc(-c2nc3ccccc3o2)cc1)c1ccc(N2C(=O)C3C4C=CC(C4)C3C2=O)cc1 (centres undefined)	EBNA-1 inh 103 | EBNA-1 inh conf 112 | ZTA counter trip inactive
CSc1ccccc1OCc1cc(C(=O)N2CCC(Oc3cccnc3)CC2)no1	none
CC(=O)c1ccccc1NC(=O)COC(=O)c1cc[n+]([O-])cc1	none (no result: ZTA counter, EBNA-1 inh)
O=C(Nc1cccc(C(=O)Nc2ccc(Br)cc2)c1)c1ccccc1	EBNA-1 inh 33 | EBNA-1 inh conf inactive | ZTA counter trip inactive
COC(/C(=N/O)c1ccc(Cl)cc1)c1ccccc1 (centres undefined)	none
O=C(Nc1cccc(-c2cnc3ccccc3n2)c1)c1ccccc1	EBNA-1 inh 40 | EBNA-1 inh conf inactive | ZTA counter trip inactive
